Screening data from PubChem.
Shown are actives, neighbours in structure and some others; about 0.43% of the full set was active somewhere.
GAA glycogen = qHTS Assay for Inhibitors and Activators of Human alpha-Glucosidase Cleavage of Glycogen. Lysosomal alpha-glucosidase (Homo sapiens), P10253. recombinant GAA, glycogen substrate, Amplex Red glucose oxidase fluorescence. Potency, µM (top dose mostly 76.4 µM), inactives show at the top dose activity change, negative = inhibition, actives largely listed as inhibitors. actives 0.38% (n = 300,000);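 also: potency is read from the fitted curve at half-maximal effect; 0% = full enzyme reaction and -100% = no-enzyme basal signal; the screen sought inhibitors and activators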
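Recombinant human enzyme (4 nM); glycogen substrate; 37 C, 40 min, pH 5.0. Readout: coupled glucose oxidase/Amplex Red fluorescence.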
N370S GC mod = qHTS Assay for Inhibitors and Activators of N370S glucocerebrosidase as a Potential Chaperone Treatment of Gaucher Disease; N370S GC spleen homogenate, 4MU-glucoside fluorescence; Potency, µM (doses to about 59.4 µM), without a hit: at the highest dose activity change, negative = inhibition, usual class: inhibitors; actives 0.092% (n = 330,000);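 also: potency is read from the fitted curve at half-maximal effect; 0% = full enzyme activity and -100% = no enzyme basal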
aGal spleen mod = qHTS Assay for Inhibitors and Activators of Human alpha-Galactosidase From Spleen Homogenate; Potency, µM (top dose mostly 80 µM), for inactives: top-dose activity change, negative = inhibition, usual class: inhibitors; human spleen homogenate, 4MU-alpha-Gal fluorescence, 40 min; Alpha-galactosidase A (Homo sapiens), P06280; actives 0.008% (n = 240,000);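 also: potency is read from the fitted curve at half-maximal effect; 0% = enzyme with vehicle and -100% = no enzyme basal signal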
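Human spleen homogenate (1 ug) as enzyme source, 4-methylumbelliferyl-alpha-D-galactopyranoside 1 mM final, citrate/phosphate pH 5.0 with 0.01% Tween-20. Compounds 40 min at 37C, NaOH/glycine stop; fluorescence Ex 365/Em 440, Hill-fit AC50.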
aGlu spleen mod = qHTS Assay for Inhibitors and Activators of Human alpha-Glucosidase From Spleen Homogenate | Lysosomal alpha-glucosidase (Homo sapiens), P10253 | human spleen homogenate, 4-MU-alpha-glucoside fluorescence | Potency, µM (titrated, usually from 79.9 µM), inactives show at the highest dose activity change, negative = inhibition, usual class: inhibitors | actives 0.006% (n = 240,000) | AID 2112, 2009;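 also: potency is read from the fitted curve at half-maximal effect; 0% = enzyme with vehicle and -100% = no enzyme basal signal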
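AC50 values come from Hill-equation fits of concentration-response data, normalized to no-enzyme and full-activity controls. Enzyme source: 1 ug human spleen homogenate; 1 mM fluorogenic 4-MU glucoside, pH 5.0 citrate buffer, 37 C, 40 min.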
GAA inhib = qHTS Assay for Inhibitors of Human alpha-Glucosidase as a Potential Chaperone Treatment of Pompe Disease. Lysosomal alpha-glucosidase (Homo sapiens), P10253. purified human GAA, 4-MU-alpha-glucoside fluorescence. Potency, µM (highest dose often 76.9 µM), for inactives: top-dose activity change, negative = inhibition, most hits filed as inhibitors. actives 0.005% (n = 200,000). AID 1466, 2008;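 also: potency is read from the fitted curve at half-maximal effect; plate controls were uninhibited enzyme wells for no effect and no-enzyme background for full effect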
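Enzyme (4 nM final) mixed with compound (up to 77 uM), then 4-MU-alpha-D-pyranoside (400 uM final) added; 20 min at room temperature, pH 5.0. Reaction stopped at pH 10, fluorescence read, AC50 derived by Hill fit.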
GLA inh pH 4.5 = qHTS Assay for Inhibitors of Human alpha-Galactosidase at pH 4.5. AID 1467, 2008. Alpha-galactosidase A (Homo sapiens), P06280. purified enzyme, 4-MU-alpha-Gal fluorescence, pH 4.5. activity change, negative = inhibition, % at 105 µM. 230,000 tested, under 10 active;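 also: 0% = full activity with enzyme and -100% = basal without enzyme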
Target sequence (P06280 whole entry, looked up): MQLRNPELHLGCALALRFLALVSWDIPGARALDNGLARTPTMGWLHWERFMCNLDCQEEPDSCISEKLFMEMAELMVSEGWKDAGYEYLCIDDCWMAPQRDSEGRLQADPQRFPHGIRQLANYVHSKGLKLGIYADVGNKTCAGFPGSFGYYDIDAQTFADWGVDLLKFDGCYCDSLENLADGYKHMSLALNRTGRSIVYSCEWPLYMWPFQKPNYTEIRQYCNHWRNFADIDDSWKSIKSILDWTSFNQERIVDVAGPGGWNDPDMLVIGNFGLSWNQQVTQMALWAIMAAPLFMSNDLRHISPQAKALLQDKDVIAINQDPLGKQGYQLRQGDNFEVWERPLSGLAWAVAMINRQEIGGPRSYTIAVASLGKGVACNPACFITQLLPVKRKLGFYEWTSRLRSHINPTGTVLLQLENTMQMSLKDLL
The depositor's hits bear a star; ? = inconclusive; . = no result shown; [ ] = remark or other dose. Calls follow the shape of the dose curve; as a rule, active = well fitted curve in the direction sought with a large enough effect; inconclusive = small, poorly fitted or top-dose-only effect, or another doubt; inactive = no such curve, though single readings can be large; an effect the other way counts as inactive or inconclusive.

SMILES | GAA glycogen | N370S GC mod | aGal spleen mod | aGlu spleen mod | GAA inhib | GLA inh pH 4.5
COc1ccccc1CNc1nc(-c2ccc(N(C)C)cc2)nc2ccccc12 | . | -16.5% | 11.5% | 0.6% | . | -4.9
COc1ccc(Br)cc1CNC(=O)Nc1cccs1 | ? | -19.0% | 1.9% | -18.2% | -7.7% | 0.8
CCOc1cc(/C=N/Nc2nnc(C)n2N)ccc1O | 11.1µM* | -13.4% | . | . | . | .
CCCn1c(=O)c2sccc2n2c(CCCC(=O)Nc3cccc(CC)c3)nnc12 | -8.3%[76.3 µM] | . | . | . | . | .
c1cc(CNc2ccc(N3CCOCC3)cc2)ccn1 | 16.2% | 12.1% | -3.9% | -0.2% | -2.7% | 3.3
NCCCC[C@H](NC(=O)CNC(=O)[C@@H]1CCCN1C(=O)[C@H](Cc1ccc(O)cc1)NC(=O)CN)C(=O)N[C@@H](Cc1ccccc1)C(=O)O | . | -5.2% | 0.0% | -2.0% | . | .
CC(=O)Oc1cc2oc(=O)cc(C)c2cc1OC(C)=O | 7.88µM* | ? | ? | ? | ? | ?
CCN(C(=O)CN1CCN(c2ccccc2O)CC1)c1c(N)n(Cc2ccccc2)c(=O)[nH]c1=O | 9.92µM* | 16.0% | -1.6% | 2.2% | -5.8% | 2.1
COc1ccc(OC)c(/C=N/Nc2nncn2/N=C/c2cc(OC)ccc2OC)c1 | -8.9% | 3.3% | 5.1% | -4.5% | 1.1% | -12.6
CC(C)Nc1nc(NC(C)C)nc(N(C)N)n1 | 28.2µM* | . | 3.8% | 1.4% | -2.5% | 2.0
Cc1ccc2c(=O)c3cccc(CC(=O)O)c3oc2c1C | . | -3.1% | ? | 1.5% | . | .
CC(=O)Oc1ccc2c(C)cc(=O)oc2c1 | -0.4% | ? | ? | ? | ? | ?
FC(F)(F)c1cccc(NC(=S)NNC(=S)Nc2cccc(C(F)(F)F)c2)c1 | 8.91µM* | -14.2% | 1.1% | 2.0% | -10.3% | -22.3
Cc1cccc2cc(-c3nc4c(C)cccn4c3NCc3ccco3)c(=O)[nH]c12 | 18.8% | -7.3% | -3.6% | -2.5% | -5.2% | -4.4
CCCCn1c(C)cc2cc(O)ccc21 | 31.6µM* | -1.6% | -5.0% | -4.5% | 0.8% | -5.5
Cc1ccc(OCCn2cc(/C(N)=N/O)c3ccccc32)cc1C | 39.8µM* | ? | -5.2% | -23.5% | -5.7% | -6.2
CCN(CCN(C)C)C(=O)C1CCN(S(=O)(=O)c2c(C)noc2/C=C/c2ccccc2F)CC1 | 0.0%[76.3 µM] | 7.08µM* | . | . | . | .
CCOC(=O)c1c(-c2ccccc2)oc2ccc(NS(=O)(=O)c3cc(C)c(C)cc3C)cc12 | -5.2%[76.3 µM] | . | . | . | . | .
COc1c(C=O)c(=O)[nH]c2c(OC)cccc12 | . | 17.3% | 5.9% | -17.0% | . | 1.5
COc1cccc(-c2nc(NCc3ccccc3OC)c3ccccc3n2)c1 | . | 14.1µM* | 0.9% | 2.3% | . | .
Nc1ccc(-c2n[nH]c(=O)c3ccccc23)cc1N | 17.8µM* | -11.1% | -4.8% | -12.0% | ? | -9.5
CC[C@H](C)[C@H](NC(=O)[C@H](Cc1ccc(O)cc1)NC(=O)[C@H](Cc1cnc[nH]1)NC(=O)[C@H](CCCNC(=N)N)NC(=O)[C@H](CC(C)C)NC(=O)[C@H](C)NC(=O)[C@@H](N)CO)C(=O)N[C@@H](CC(N)=O)C(=O)N[C@@H](CC(C)C)C(=O)N[C@H](C(=O)N[C@H](C(=O)N[C@@H](CCCNC(=N)N)C(=O)N[C@@H](CCC(N)=O)C(=O)N[C@@H](CCCNC(=N)N)C(=O)N[C@@H](Cc1ccc(O)cc1)C(N)=O)[C@@H](C)O)[C@@H](C)CC | . | 0.1% | -2.5% | 0.9% | . | .
S=C(NCc1ccncc1)Nc1ccccc1 | 9.3% | -4.1% | 0.5% | 2.9% | 4.6% | 3.5
O=C(NNC(=O)c1ccccc1-n1cccc1)c1ccc(Cl)cc1Cl | 5.8% | 6.0% | -3.5% | 4.9% | ? | -4.1
COC(=O)[C@H]1C[C@@H]1[C@H](NS(=O)(=O)c1ccc(-c2ccccc2)cc1)c1ccccc1 | . | -2.5% | -2.4% | 3.5% | . | -0.8
SMILES | GAA glycogen | N370S GC mod | aGal spleen mod | aGlu spleen mod | GAA inhib | GLA inh pH 4.5
Cc1cc(SCC(=O)c2ccc(O)c(O)c2)nc2ccccc12 | 4.43µM* | -13.4% | 5.1% | 5.5% | -1.6% | 5.3
COc1ccc2c(c1)O[C@H](c1ccc3c(c1)OCO3)[C@@H](OC(=O)NS(=O)(=O)c1ccc(C)cc1)C2=O | . | -1.8% | 3.9% | -5.4% | . | 2.1
CC(C)c1cc(NC(=O)C(C)(C)C)cc(C(C)C)c1O | 31.6µM* | 3.1% | 5.1% | -3.4% | -9.6% | -3.2
COC1=C/C(=C/c2c(N)n3c(nc2=O)sc2cc(S(C)(=O)=O)ccc23)C=CC1=O | 1.7% | -15.2% | -6.1% | -1.8% | . | -13.5
CN1CCc2ccc3c4c2[C@]1(C)Cc1cccc(c1-4)OCO3 | . | 1.3% | -24.7% | 3.4% | . | .
Nc1n[nH]c2ccccc12 | 3.55µM* | 6.8% | -3.8% | -23.7% | -3.3% | -17.1
COc1ccc(C(=O)NNC(=S)NC(=O)c2cccnc2)cc1 | 39.5µM* | -11.8% | 1.2% | -3.4% | 3.6% | -2.0
O=[N+]([O-])c1ccccc1NC(=S)N/N=C/c1ccc(O)c(O)c1 | 3.55µM* | -10.9% | -9.3% | -5.7% | -7.3% | 3.1
COc1ccc(-c2cnnc(N/N=C/c3ccc(O)c(O)c3)n2)cc1 | 11.2µM* | -13.1% | -5.2% | -9.3% | -1.9% | -7.2
COCCNc1c(-c2ccc(OC)cc2)nc2ccc(Cl)cn12 | 4.97µM* | -23.6% | 4.0% | 7.9% | 7.1% | 8.9
COc1cc(/C=C2/NC(=O)N(Cc3ccccc3F)C2=O)cc(OC)c1O | ? | -17.0% | ? | -14.4% | ? | ?
Cc1cccc(N/C=C/C(=C(C#N)C#N)N(C)C)c1 | 1.2% | 7.4% | 1.6% | -14.7% | -2.2% | -2.3
